A selection: hits, their analogues and other compounds. The true share with any hit is near 0.8%.
PGK inhibitor: qHTS Assay to Find Inhibitors of Phosphoglycerate Kinase; Phosphoglycerate kinase, glycosomal (Trypanosoma brucei brucei), P07378; PGK/GAPDH coupled, Kinase-Glo luminescence, 60 min; Potency, µM (titrated, usually from 57.5 µM), inactives show top-dose activity change, negative = inhibition, hits mostly inhibitors; actives 0.043% (n = 380,000); also: potency is read from the fitted curve at half-maximal effect; nearly all actives have a fitted effect of over 60% in size
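Recombinant glycosomal PGK reaction used 1,3-bisphosphoglycerate generated in-well by GAPDH (100nM final) in 100mM TEA pH 7.6, 5mM MgCl2, 0.01% Tween-20. After 60 minutes at room temperature, ATP was read by Kinase-Glo Plus luminescence end-point.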
APEX1 inh: qHTS Assay for Inhibitors of the Human Apurinic/apyrimidinic Endonuclease 1 (APE1); DNA repair nuclease/redox regulator APEX1 (Homo sapiens), P27695; recombinant APE1, TAMRA/BHQ-2 abasic DNA cleavage fluorescence; actives 0.35% (n = 350,000); Potency, µM (titrated, usually from 65.8 µM), inactives show at the highest dose activity change, negative = inhibition, usual class: inhibitors; AID 2517, 2012;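 also: potency is read from the fitted curve at half-maximal effect; plate controls were vehicle for no effect and reference inhibitor for full effect; nearly all actives have a fitted effect of over 55% in size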
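Enzyme (0.75 nM final) and test compound are incubated 15 min at room temperature before adding 50 nM quenched THF abasic-site duplex. Cleavage dequenches TAMRA, followed at 525/598 nm over three reads one minute apart.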
TDP1 inh: qHTS Assay for Inhibitors of Tyrosyl-DNA Phosphodiesterase (TDP1); Potency, µM (titrated, usually from 130 µM), for the others: at the highest dose activity change, negative = inhibition, hits mostly inhibitors; actives 0.28% (n = 350,000); recombinant TDP1, AlphaScreen DNA substrate cleavage; AID 485290, 2010; also: potency is read from the fitted curve at half-maximal effect; nearly all actives have a fitted effect of over 40% in size
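Recombinant E. coli-expressed Tdp1 (1 nM) preincubated with compound 15 min at RT, then 5'-biotin/3'-phosphotyrosine-FITC DNA substrate (15 nM) added for 5 min. AlphaScreen beads (10 ug/ml) added, 10 min RT; tyrosine-FITC cleavage read as signal loss.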
FEN1 inh: qHTS Assay for the Inhibitors of Human Flap endonuclease 1 (FEN1) | P39748 | Recombinant FEN1 flap cleavage, fluorescence, 15 min | Potency, µM (doses to about 114 µM), without a hit: at the top dose activity change, negative = inhibition, hits mostly inhibitors | actives 0.35% (n = 390,000); also: potency is read from the fitted curve at half-maximal effect; nearly all actives have a fitted effect of over 65% in size
Target sequence (P39748 whole entry, looked up): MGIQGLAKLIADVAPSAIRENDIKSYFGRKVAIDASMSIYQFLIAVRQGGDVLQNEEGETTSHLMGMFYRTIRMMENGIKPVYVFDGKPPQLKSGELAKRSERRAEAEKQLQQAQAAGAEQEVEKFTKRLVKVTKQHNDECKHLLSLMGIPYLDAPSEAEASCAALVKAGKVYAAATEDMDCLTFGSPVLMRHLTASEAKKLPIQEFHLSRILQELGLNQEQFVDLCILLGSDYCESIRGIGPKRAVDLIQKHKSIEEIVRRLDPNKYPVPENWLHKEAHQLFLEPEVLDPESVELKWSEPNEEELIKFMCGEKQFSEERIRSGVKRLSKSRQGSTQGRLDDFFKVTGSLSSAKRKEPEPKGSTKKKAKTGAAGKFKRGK
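Read-out was taken twice, immediately and after 15 min, following addition of 50 nM substrate to 10 nM FEN1 that had sat with test compound for 15 min at room temperature. Curves came from a four-parameter Hill model.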
PI4K2A inh: qHTS for small molecular inhibitors of PI4K2A; actives 0.13% (n = 420,000); Phosphatidylinositol 4-kinase type 2-alpha (Homo sapiens), Q9BTU6; purified PI4K2A, ADP-Glo luminescence, 1 h; hits give low values; activity change, negative = inhibition, % at 76.9 µM; in the data active = activity change below about -50%; inconclusive = mostly about -30% to -49%;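 also: -100% = wells without enzyme as full effect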
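Compounds are screened against recombinant PI4K2A using PI as substrate and ATP, the latter dispensed at 300 microM. Reactions run one hour at ambient temperature before ADP-Glo detection; full inhibition defined by wells lacking enzyme.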
Tb PFK inh: qHTS Assay to Find Inhibitors of T. brucei phosphofructokinase; T. brucei PFK, ADP-Glo luminescence; actives 0.17% (n = 330,000); ATP-dependent 6-phosphofructokinase (Trypanosoma brucei brucei), O15648; AID 485367, 2010; Potency, µM (titrated, usually from 57.5 µM), inactives show at the top dose activity, negative = inhibition, hits mostly inhibitors;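 also: potency is read from the fitted curve at half-maximal effect; 0% = uninhibited 1x PFK enzyme wells and -100% = no-enzyme wells; nearly all actives have a fitted effect of over 60% in size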
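Luminescent ADP detection (ADP-Glo, two-step: ATP depletion then ADP-to-ATP conversion for luciferase) reported PFK activity after 45 min room-temperature reaction of 1.25 nM enzyme with 0.5 mM F6P and 0.1 mM ATP at pH 8.0.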
Numbers without * were called inactive; i = inactive; ? = inconclusive; . = no result given; [ ] = dose if it differs, or a comment. Unless noted, calls follow the shape of the dose curve; as a rule, active = well fitted curve in the direction sought with a large enough effect; inconclusive = small, poorly fitted or top-dose-only effect, or another doubt; inactive = no such curve, though single readings can be large; an effect the other way counts as inactive or inconclusive. Unless noted, % is scaled to controls: 0 for no effect and ±100 for the full control effect.

SMILES | PGK inhibitor | APEX1 inh | TDP1 inh | FEN1 inh | PI4K2A inh | Tb PFK inh
Cc1cc(C)c2oc(-c3cccc(NC(=O)COc4ccc(Cl)cc4C)c3C)nc2c1 | . | . | . | 2% | . | .
Cc1cc2c(s1)c1cnn(Cc3ccc(C(F)(F)F)cc3)c(=O)c1n2C | . | . | -4% | . | . | .
CC(C)c1ccc(NC(=O)C[n+]2ccn(C3=C([O-])c4ccccc4C3=O)c2)cc1 | -4% | -1% | 50µM* | -20% | -8 | -4%
C/C(=N/NC(=O)c1cccs1)c1c(C)[nH]n(-c2nc3ccccc3s2)c1=O | ? | 4% | 8% | ? | -66* | -8%
COCc1cc(=O)[nH]c(Nc2nc3ccccc3o2)n1 | 0% | 17% | 8% | 16% | -7 | -1%
COCCCn1c(=NC(=O)c2ccccc2)c(C#N)cc2c(=O)n3cccc(C)c3nc21 | -4% | -4% | -5% | -2% | 2 | 3%
Cc1ccccc1-c1cncnc1NCCN1CCOCC1 | . | 4% | 35µM* | . | . | .
CCOc1ccc(-c2cn3ccccc3n2)cc1 | ? | 3% | 3% | -4% | -52* | -22%
O=C(O)Cc1ccccc1C(=O)O | 0% | 26% | 2% | 5% | 0 | 25%
O=C(C[C@H]1C/C=C\C[C@H](NC(=O)OCC2c3ccccc3-c3ccccc32)C(=O)OC[C@H]2CCCN2C1=O)NCCO | 2% | ? | -14% | -14% | 0 | -5%
Cc1cc(N=Nc2ccc(C)c(N=Nc3cc(C)c(N)cc3N)c2)c(N)cc1N | 1% | 5% | . | 22µM* | -2 | ?
NC(N)=NN=C(/C=C/c1ccc([N+](=O)[O-])o1)/C=C/c1ccc([N+](=O)[O-])o1 | . | . | . | . | -20 | .
Cc1c(C(=O)NCc2cccc(Br)c2)oc2ccc3c(c12)C(=O)CC(C)(C)O3 | . | . | 1% | 89µM* | -4 | .
NCc1ccccc1CC(=O)N[C@@H]1C(=O)N2C(C(=O)O)=C(CSc3nnnn3CC(=O)O)CS[C@H]12 | . | -10%[21 µM] | . | . | . | .
CC1=NOC(=O)/C1=C/c1ccc(O)cc1 | -5% | -3% | -4% | 8% | -2 | 2%
c1cncc(-c2csc(-c3cccnc3)n2)c1 | -9% | 23% | . | 15% | 1 | 0%
COc1ccc(CCC(=O)Nc2c(-c3ccc(N(C)C)cc3)[nH][nH]c2=O)cc1 | . | . | . | . | -64* | .
O=C(C[n+]1cccc2cc(Cl)ccc21)c1ccc(I)cc1 | . | . | . | -3% | . | .
CCCCN(CCCC)Cc1cc2ccccc2c2c1COC2 | -6% | 0% | 2% | -1% | -81* | -3%
CCSc1nnc(NC(=O)CSc2sc3c(O)cc(=O)[nH]c3c2C#N)s1 | ? | 6%[12.4 µM] | 5% | 35µM* | -6 | 1%
O=C1c2ccccc2C(=O)N1CCCCON1C(=O)c2ccccc2C1=O | i | -1% | 3% | 10% | -1 | -3%
O=S(=O)(c1ccc2c(c1)OCCO2)C1CCN(S(=O)(=O)c2c(F)cccc2F)CC1 | . | . | 0% | . | . | .
O=C(NCc1ccco1)c1ccc(C(=O)NCc2ccco2)cc1 | -6% | . | . | -20% | 0 | .
CCOc1cc(C=O)cc(N=Nc2cccc([N+](=O)[O-])c2)c1O | -12% | 4% | 8% | -14% | -3 | 0%
